VDR inhibitor = vitamin D3 receptor (human) inhibition; P11473; VDR-SRC2-3 peptide fluorescence polarization, 2 h; hit rate 0.93% among 400,000; Potency, µM, inactives show max response, negative = inhibition, actives largely listed as inhibitors; note: potency is the fitted concentration of half-maximal effect; % is set by controls: 0 for no effect and ±100 for the full control effect
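Signal is fluorescence polarization, reporting how far test compounds block the interaction of VDR with the SRC2-3 coregulator peptide after a 2 h room-temperature incubation.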
PLK1 PBD block = inhibitors of human PLK1 polo-box domain binding; P53350; Plk1 PBD binding of FITC phosphopeptide, fluorescence polarization; Potency, µM, for the others: max response, negative = inhibition, actives largely listed as inhibitors; hit rate 2.8% among 360,000; note: potency is the fitted concentration of half-maximal effect; series mostly up to about 57 µM; % is set by controls: 0 for no effect and ±100 for the full control effect; nearly all actives have a fitted effect of over 65% in size
Target sequence (P53350 whole entry, looked up, the tested form may be a part): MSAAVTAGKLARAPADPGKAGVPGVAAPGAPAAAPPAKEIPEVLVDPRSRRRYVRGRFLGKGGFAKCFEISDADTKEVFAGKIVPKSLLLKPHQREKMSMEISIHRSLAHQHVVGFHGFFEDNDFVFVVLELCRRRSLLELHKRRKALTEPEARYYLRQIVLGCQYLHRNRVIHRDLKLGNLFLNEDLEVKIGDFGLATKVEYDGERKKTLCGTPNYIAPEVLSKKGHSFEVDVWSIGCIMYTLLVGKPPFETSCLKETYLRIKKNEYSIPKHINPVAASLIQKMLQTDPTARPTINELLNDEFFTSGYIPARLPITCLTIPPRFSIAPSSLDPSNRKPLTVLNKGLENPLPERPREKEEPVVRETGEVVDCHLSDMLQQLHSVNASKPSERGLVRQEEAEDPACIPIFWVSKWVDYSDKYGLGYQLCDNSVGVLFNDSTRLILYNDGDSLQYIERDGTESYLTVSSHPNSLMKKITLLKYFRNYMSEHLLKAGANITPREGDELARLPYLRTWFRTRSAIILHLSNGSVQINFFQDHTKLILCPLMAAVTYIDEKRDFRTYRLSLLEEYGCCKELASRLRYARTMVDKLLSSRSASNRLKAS
Tb PFK inh = blocks T. brucei phosphofructokinase; O15648; T. brucei PFK, ADP-Glo luminescence; Potency, µM (doses to about 57.5 µM), inactives show at the top dose activity, negative = inhibition, usual class: inhibitors; hit rate 0.17% among 330,000;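 note: potency is the fitted concentration of half-maximal effect; 0% = uninhibited 1x PFK enzyme wells and -100% = no-enzyme wells; nearly all actives have a fitted effect of over 60% in size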
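Activity is normalized to no-enzyme wells (full inhibition) and 1.25 nM enzyme wells (no inhibition). Reaction: 0.5 mM F6P, 0.1 mM ATP, 45 min RT, ADP-Glo luminescence; concentration-response curves fitted and classed by quality.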
BRCA1 expr up = activators of BRCA1 expression. MCF7-BRCA1-FFLuc reporter, luminescence, 48 h; response scale: scaled: vehicle 0%, 10 µM genistein 100%. Potency, µM (series often up to 46.1 µM), inactives show at the top dose activation, usual class: activators. hit rate 1.1% among 380,000. AID 624202; note: potency is the fitted concentration of half-maximal effect; nearly all actives have a fitted effect of over 80% in size
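Quantitative HTS in MCF7 cells stably reporting BRCA1 expression via firefly luciferase. Compound treatment lasts 48 h at 37 °C in phenol-red free MEM. Activation is expressed relative to genistein at 10 microM and DMSO.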
USP1 UbRho = USP1-UAF1 deubiquitinase inhibition validated. AID 540327. hit rate 50% among 50. Potency, µM (titrated, usually from 56.8 µM), for the others: at the highest dose activity change, negative = inhibition, most hits filed as inhibitors. shares compounds with VDR inhibitor. Ub-Rhodamine cleavage, fluorescence kinetic read
VDR confirm = inhibits human vitamin D receptor, primary hit validation | hit rate 89% among 840 | VDR-coactivator inhibition assay, qHTS confirmation | shares compounds with VDR inhibitor | Potency, µM, actives largely listed as inhibitors; note: potency is the fitted concentration of half-maximal effect
VDR FP fluor = VDR (human) coactivator binding inhibition, fluorescein polarization; hit rate 48% among 840; VDR-coactivator binding, fluorescein fluorescence polarization; shares compounds with VDR inhibitor; AID 602200; Potency, µM (series often up to 57.1 µM), for inactives: at the top dose activity change, negative = inhibition, hits mostly inhibitors; note: potency is the fitted concentration of half-maximal effect
VDR bla reporter = VDR (human) inhibition, cell-based beta-lactamase validation; shares compounds with VDR inhibitor; VDR beta-lactamase reporter cells, FRET ratio; cells co-treated with VDR agonist LG190178; Potency, µM (titrated, usually from 46.1 µM), inactives show top-dose activity change, negative = inhibition, usual class: inhibitors; hit rate 23% among 840; note: potency is the fitted concentration of half-maximal effect; % is set by controls: 0 for no effect and ±100 for the full control effect
VDR viability = counter-screen for vitamin D receptor inhibitors: cytotoxicity. Potency, µM (top dose mostly 48.3 µM), for the others: top-dose activity change, negative = cytotoxicity, actives largely listed as cytotoxic. hit rate 18% among 840. shares compounds with VDR inhibitor. cytotoxicity counter-screen, cell viability, qHTS;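 note: potency is the fitted concentration of half-maximal effect; plate controls were DMSO for no effect and high-concentration cycloheximide for full effect; nearly all actives have a fitted effect of over 75% in size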
* marks the source's active call; other numbers are inactive results; ! = not confirmed by another sample. This is a sample that favours compounds with a hit; in the whole collection about 3.9% have one here. Calls come from the whole dose curve; as a rule, active = well fitted curve in the direction sought with a large enough effect; inconclusive = small, poorly fitted or top-dose-only effect, or another doubt; inactive = no such curve, though single readings can be large; an effect the other way counts as inactive or inconclusive.

Results for COc1ccc(N(C(=O)c2ccccc2C)S(=O)(=O)c2ccc3c(c2)n(C)c(=O)n3C)cc1 ?
VDR inhibitor: 4.5%

How did CC1(C)CCC2=C(O1)c1ccccc1C(=O)C2=O do in these assays?
VDR inhibitor: 8.91µM*; BRCA1 expr up: -68.8%; USP1 UbRho: 8.35µM*; VDR confirm: 14.1*; VDR FP fluor: 11.2µM*; VDR bla reporter: inconclusive; VDR viability: 23.8µM*!

How did O=C(/C=C/c1cccc([N+](=O)[O-])c1)c1ccc2c(c1)OCCO2 do in these assays?
VDR inhibitor: inconclusive; PLK1 PBD block: -24.4%; Tb PFK inh: -0.6%; BRCA1 expr up: -1.5%; VDR confirm: 12.6*; VDR FP fluor: 12.6µM*; VDR bla reporter: inconclusive; VDR viability: inconclusive

How did CC(C)C[C@@H](CC(=O)N[C@@H](CCCN)CC(=O)N[C@@H]1CCNC[C@H]1C(=O)N[C@H](CC(=O)N[C@@H](CCC(=O)O)CC(=O)O)Cc1ccccc1)NC(=O)[C@@H]1CCCC[C@H]1N do in these assays?
VDR inhibitor: 2.6%

Results for CS(=O)(=O)c1nc(-c2ccc(F)cc2)cc(C(F)(F)F)n1 ?
VDR inhibitor: 7.94µM*; PLK1 PBD block: 23.8µM*; Tb PFK inh: -14.6%; BRCA1 expr up: -100.4%; VDR confirm: 18.9*; VDR FP fluor: inconclusive; VDR bla reporter: inconclusive; VDR viability: inconclusive

How did O=C(COC(=O)c1cccc(O)c1)c1ccccc1 do in these assays?
VDR inhibitor: 5.7%; PLK1 PBD block: 0.9%; Tb PFK inh: -2.6%; BRCA1 expr up: inconclusive

Results for O=C(COc1ccccc1C(=O)Nc1ccccc1)Nc1cccc([N+](=O)[O-])c1 ?
BRCA1 expr up: 7.2%

How did O=C1NN(c2ccc(F)c(Cl)c2)C(=O)/C1=C\c1cccc(OC(=O)c2cccs2)c1 do in these assays?
VDR inhibitor: 22.4µM*; PLK1 PBD block: 1.06µM*; Tb PFK inh: 1.8%; BRCA1 expr up: -33.9%; VDR confirm: 10.6*; VDR FP fluor: inconclusive; VDR bla reporter: -18.2%; VDR viability: -8.9%

What do the screens show for `COc1cc(-c2nnc(SCCOc3ccc(Cl)cc3C)o2)cc(OC)c1OC`?
VDR inhibitor: 5.8%

What do the screens show for `CCOC(=O)c1c(NC(=O)C2CCCO2)sc(C(N)=O)c1C` (centres undefined)?
VDR inhibitor: -5.9%; PLK1 PBD block: -19.1%; Tb PFK inh: -0.3%; BRCA1 expr up: -19.2%

How did O=C(Nc1ccc(N2CCOCC2)c(S(=O)(=O)Nc2ccc(Cl)cc2)c1)c1cnccn1 do in these assays?
VDR inhibitor: 79.4µM*; PLK1 PBD block: 5.32µM*; Tb PFK inh: -0.4%; BRCA1 expr up: -23.8%; VDR confirm: 16.8*; VDR FP fluor: inconclusive; VDR bla reporter: 18.5%; VDR viability: -11.6%

What do the screens show for `COCCNC(=O)C1(C)CCN(C(=O)c2cc(C(C)(C)C)nn2C)C1` (centres undefined)?
PLK1 PBD block: -1.7%; BRCA1 expr up: 2.4%

Results for COc1ccc(CNC(=O)COC(=O)Cc2ccc(Br)cc2)cc1 ?
VDR inhibitor: -3.4%; PLK1 PBD block: -3.3%; Tb PFK inh: 0.4%; BRCA1 expr up: 32.9%

Results for CCN1C/C(=C/c2cccc([N+](=O)[O-])c2)C(=O)/C(=C/c2cccc([N+](=O)[O-])c2)C1 ?
VDR inhibitor: 10µM*; PLK1 PBD block: -22.3%; Tb PFK inh: 4.6%; BRCA1 expr up: -100.7%; VDR confirm: 3.36*; VDR FP fluor: inconclusive; VDR bla reporter: 2.06µM*; VDR viability: inconclusive

How did COc1cc(/C=C2/N=C(C3CCCCC3)OC2=O)cc(OC)c1OC do in these assays?
VDR inhibitor: 39.8µM*; PLK1 PBD block: -19.7%; Tb PFK inh: 2.8%; BRCA1 expr up: 2.1%; VDR confirm: 16.8*; VDR FP fluor: 14.1µM*; VDR bla reporter: 24.1%; VDR viability: 14.5%

How did COc1ccc(NC(=O)C(CC(=O)O)Cc2ccccc2)cc1 (centres undefined) do in these assays?
VDR inhibitor: -12.0%; PLK1 PBD block: -7.8%; Tb PFK inh: 2.0%; BRCA1 expr up: 4.4%

Results for CN(C)c1nc(NC2CCC(NC(=O)c3ccc(F)c(F)c3)CC2)nc2ccccc12 (centres undefined) ?
VDR inhibitor: -17.2%

How did COc1ccc(S(=O)(=O)Nc2cc(SCC(=O)O)c(O)c3ccccc23)cc1 do in these assays?
VDR inhibitor: inconclusive; PLK1 PBD block: 1.5µM*; Tb PFK inh: inconclusive; BRCA1 expr up: -76.4%; VDR confirm: 15.8*; VDR FP fluor: 14.1µM*; VDR bla reporter: inconclusive; VDR viability: inconclusive

Results for COc1ccc(-c2cc(C(F)(F)F)nc(S(C)(=O)=O)n2)cc1 ?
VDR inhibitor: 39.8µM*; PLK1 PBD block: inconclusive; Tb PFK inh: -21.6%; BRCA1 expr up: -80.0%; VDR confirm: 17.8*; VDR FP fluor: 28.2µM*; VDR bla reporter: inconclusive; VDR viability: inconclusive

What do the screens show for `Cc1cccc(N(CC(=O)Nc2cccc(Cl)c2C)S(C)(=O)=O)c1C`?
VDR inhibitor: -6.3%

How did O=C(/C=C/c1ccccc1)n1cnnc1SC/C=C/c1ccccc1 do in these assays?
VDR inhibitor: 39.8µM*; PLK1 PBD block: inconclusive; Tb PFK inh: -0.1%; BRCA1 expr up: 45.8%; VDR confirm: 16.8*; VDR FP fluor: inconclusive; VDR bla reporter: 12.2%; VDR viability: -5.1%

What do the screens show for `O=C(Nc1ccc([N+](=O)[O-])cc1Cl)c1ccccc1O`?
VDR inhibitor: -9.9%; BRCA1 expr up: -55.1%

Results for CCOC(=O)[C@]12CCCC=C1N(Cc1cccc3ccccc13)C(=O)[C@H](CC(=O)NCC1CCCCC1)C2 ?
PLK1 PBD block: 0.1%; BRCA1 expr up: 28.5%

Results for Cc1[nH]n(-c2ncc(-c3ccccc3)s2)c(=O)c1C(c1ccc(Br)cc1)C(C#N)C#N (centres undefined) ?
VDR inhibitor: 35.5µM*; PLK1 PBD block: 2.67µM*; Tb PFK inh: 2.2%; BRCA1 expr up: 4.4%; VDR confirm: 7.52*; VDR FP fluor: inconclusive; VDR bla reporter: inconclusive; VDR viability: -17.5%

What do the screens show for `O=S1(=O)CC(N2CCCC2)CN1Cc1cn(Cc2cccc(C(F)(F)F)c2)nn1` (centres undefined)?
PLK1 PBD block: 2.0%; BRCA1 expr up: 18.5%

How did COc1ccc(S(=O)(=O)Nc2cc(Sc3ncn[nH]3)c(O)c3ccccc23)cc1 do in these assays?
VDR inhibitor: 20µM*; Tb PFK inh: inconclusive; BRCA1 expr up: -75.3%; VDR confirm: 21.2*; VDR FP fluor: inconclusive; VDR bla reporter: inconclusive; VDR viability: 18.4µM*

From PubChem
